# The whole screen tested about 200,000 compounds, of which about 670 (0.34%) were called active. No stated cut-off is given here; in the data, active means activation above about 22%; inactive means the rest. This excerpt belongs to a sample that is enriched for actives.
# Target: Peroxisome proliferator-activated receptor gamma (Homo sapiens) (UniProt P37231)
# Test: compounds enhancing SRC-2 coactivator binding to PPARgamma – biochemical, HTS, primary screen (AID 1032);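 further: 0% = vehicle and 100% = reference agonist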
# Details: PPARgamma LBD-SRC-2 recruitment, at 8 µM, active compounds read high
# Peroxisome proliferator-activated receptor gamma (Homo sapiens), sequence (P37231 whole entry, looked up): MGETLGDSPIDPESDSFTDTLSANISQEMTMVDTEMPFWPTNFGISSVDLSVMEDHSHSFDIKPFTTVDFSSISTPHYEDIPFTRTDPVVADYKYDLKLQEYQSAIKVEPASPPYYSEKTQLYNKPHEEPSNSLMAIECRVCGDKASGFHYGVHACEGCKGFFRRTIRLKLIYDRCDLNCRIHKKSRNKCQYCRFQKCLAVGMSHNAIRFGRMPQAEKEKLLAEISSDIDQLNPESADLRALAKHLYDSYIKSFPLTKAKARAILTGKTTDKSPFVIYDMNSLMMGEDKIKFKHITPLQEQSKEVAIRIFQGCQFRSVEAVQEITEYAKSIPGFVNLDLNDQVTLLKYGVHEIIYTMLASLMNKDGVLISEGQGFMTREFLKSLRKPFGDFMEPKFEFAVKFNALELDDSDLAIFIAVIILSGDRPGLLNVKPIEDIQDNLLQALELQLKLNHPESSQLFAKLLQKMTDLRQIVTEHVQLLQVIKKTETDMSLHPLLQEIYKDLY
row,SMILES,activation
1,O=C(Nc1ccncc1)c1ccccc1[N+](=O)[O-],-0.46% (inactive)
2,Cc1n[nH]c(=O)nc1N/N=C/c1cccs1,3.35% (inactive)
3,COc1cc2c(cc1OC)C(C(C)C)=NC(C)(C)C2,4.08% (inactive)
4,CC1CC(C)CN(C(=O)CSc2ccsc2[N+](=O)[O-])C1 (stereo unspecified),0.24% (inactive)
5,Cn1c(-c2sc3cc(C(F)(F)F)cnc3c2-c2ccccc2)n[nH]c1=S,49.1% (active)
6,CCCOc1ccc(N/C=C/C(=O)C(C)(C)C)cc1,-1.64% (inactive)
7,CCOC(=O)C1CCN(C(=O)CSc2cc(=O)n(C)c3ccccc23)CC1,56.4% (active)
8,COc1cc(/C=C(/NC(=O)c2ccc(Cl)cc2Cl)C(=O)O)cc(OC)c1OC,11.2% (inactive)
9,COc1cccc(NC(=O)C(Sc2nc3ccccc3c(=O)n2CC(C)C)c2ccccc2)c1 (stereo unspecified),1.13% (inactive)
10,COc1cc2c(cc1OC)C(Nc1ccc(S(N)(=O)=O)cc1)=NC(C)(C)C2,77.9% (active)
11,Cc1cccc(OC(=O)c2sc3ncn(C)c(=O)c3c2C)c1,-5.78% (inactive)
12,COc1cc2c(cc1O)C(SC)=NC(C)(C)C2,1.5% (inactive)
13,N#Cc1c(N)nc2c(c1N)CC(C(F)(F)F)O2 (stereo unspecified),2.19% (inactive)
14,CC(=O)Oc1ccc2c(C)c(CC(C)O)c(=O)oc2c1 (stereo unspecified),-8.79% (inactive)
15,Oc1cccc2ccc(/C=C/c3ccc(Br)s3)nc12,-1.88% (inactive)
16,O=C1c2cccc(OCC(=O)N3N=C(c4cccs4)CC3c3ccc(F)cc3)c2CCN1Cc1ccccc1 (stereo unspecified),0.84% (inactive)
17,O=C(CSc1ncnc2c1nnn2Cc1ccc(F)cc1)NC1CCCC1,11.8% (inactive)
18,CC1=NCCN1S(=O)(=O)c1cccc([N+](=O)[O-])c1,0.1% (inactive)
19,O=C(CN(C(=O)c1csnn1)c1cccc(F)c1)NCc1ccc(F)cc1,-2.69% (inactive)
20,Cc1nc2ccccc2cc1OCc1ccc(F)cc1,4.89% (inactive)
21,Fc1ccc(COc2cccc(-c3n[nH]c(=S)o3)c2)cc1,44.9% (active)
22,COC(=O)CSc1nccc(-c2cccs2)n1,0.01% (inactive)
23,Cc1ccc(-c2cc(C(=O)NCc3cn(C)nc3C)c3cc(Br)ccc3n2)cc1,37% (active)
24,COc1ccc(CC(=O)N2N=C(C)CC2(O)C(F)(F)F)cc1 (stereo unspecified),4.95% (inactive)
25,O=C(Cn1cc(C(=O)c2cccs2)c2ccccc21)NCc1cccs1,-4.53% (inactive)
26,CN(C)c1nccc(NCc2ccccc2)c1C#N,9.56% (inactive)

row,SMILES,activation
1,O=C(Nc1ccc([N+](=O)[O-])cc1)C1CC12CCC2 (stereo unspecified),18.1% (inactive)
2,O=C(CSc1nc2c(cnn2-c2ccc(F)cc2)c(=O)[nH]1)N1CCCCCC1,5.39% (inactive)
3,COCC(=O)Nc1ccc(Br)cc1,0.8% (inactive)
4,O=C(NCc1nnc(SCC(=O)N2CCC(Cc3ccccc3)CC2)o1)c1ccco1,0.71% (inactive)
5,COC(=O)c1[nH]c2ccc(Br)cc2c1NC(=O)Oc1ccccc1,30% (active)
6,CCOC(=O)N1CCN(C(=O)CSc2nc(C)nc3c2c(=O)n(C)c(=O)n3C)CC1,-8.15% (inactive)
7,CN(C)S(=O)(=O)c1cccc(NC(=S)NCc2ccc3c(c2)OCO3)c1,4.42% (inactive)
8,O=C(O)Cc1sc(-c2ccc(C(=O)O)cc2)nc1-c1ccccc1,10.9% (inactive)
9,O=C(CSCc1ccc(Cl)cc1)N1CCCCC1,7.59% (inactive)
10,CCCCOC(=O)c1ccc(NC(c2ccc(C)cc2)P(=O)(OC)OC)cc1 (stereo unspecified),7.71% (inactive)
11,CN1CCN(S(=O)(=O)c2ccc(NC(=S)NC(=O)C3CC3)cc2)CC1,5.04% (inactive)
12,CCOC(=O)N1CCC(NC(=O)COc2cc(=O)n(C)c3ccccc23)CC1,-4.54% (inactive)
13,COc1ccc(OC)c(C(=O)CSc2nnc(-c3cccs3)o2)c1,10.1% (inactive)
14,CCN(/N=C/c1ccccc1)c1cc(=O)n(C)c(=O)[nH]1,-3.6% (inactive)
15,CC(=O)N/N=C(\C)c1ccc(Br)cc1Br,-4.44% (inactive)
16,CCn1c(SCc2cc(=O)n3ccsc3n2)nc2ccccc21,2.48% (inactive)
17,Cn1c(=O)cc(SCC(=O)N2CCN(C(=O)c3ccco3)CC2)c2ccccc21,40.5% (active)
18,CSc1c(SCc2ccccc2)cnn(Cc2ccccc2)c1=O,28% (active)
19,COc1ccc(N(CC(=O)NC2CCCC2)C(=O)CS(=O)CC(=O)Nc2ccc3c(c2)OCO3)cc1 (stereo unspecified),-7.54% (inactive)
20,O=C(CNC(=O)COc1ccccc1)NCCc1ccccn1,-3% (inactive)
21,Cc1cc(NC(=O)CSc2nnc(Nc3ccccc3F)s2)no1,0.38% (inactive)
22,Cc1ccc(-c2csc(SCC(=O)Nc3cc(C)on3)n2)cc1,-2.51% (inactive)
23,CCn1c(=O)cc(SCC(=O)NCCC2=CCCCC2)c2ccccc21,16.9% (inactive)
24,Cc1cc(C(F)(F)F)n2ncc(-c3ccccc3)c2n1,6.32% (inactive)
25,Cc1cccc(OCc2ccc(C(=O)Nc3ccc(F)cc3)cc2)c1,-0.72% (inactive)

# Source: PubChem BioAssay AID1032 (The Scripps Research Institute Molecular Screening Center, 2008)
